Data published in PubChem BioAssay AID1159580 (chemical genetic matrix, 2015).
Several values for one entry are separate records, joined by “and”; a condition that tells them apart may be missing. Equal values may be shown once. Among all 5,500 compounds or so, about 2,000 (36%) were called active. Inconclusive results (about 18%) are left out. Rule as the data show it: active = normalized growth mostly below about 0.91 (no sharp cut-off); inconclusive = no clear call, values can overlap the other calls; inactive = mostly above about 0.92. This is one part of the list.

Assay: chemical genetic growth profiling, strain panel (AID 1159580);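 also: tested at 20 µM; growth read once vehicle control cultures reached saturation at 30 °C; 1 = growth at the plate median or of vehicle wells; lower values mean less growth of the strain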
Details: S. cerevisiae deletion strains, growth OD

Measured: normalized growth

CCCNC(=O)NS(=O)(=O)c1ccc(Cl)cc1
inactive: locus YAL013W, strain DEP1, stronger effect = lower value 1.01 and 0.978 | locus YAL021C, strain ccr4, stronger effect = lower value 1.02 | locus YAL026C, strain drs2, stronger effect = lower value 1.01 | locus YAL030W, strain snc1, stronger effect = lower value 1.01 | locus YAL040C, strain CLN3, stronger effect = lower value 1.09 | locus YBL061C, strain skt5, stronger effect = lower value 1.01 | locus YBR009C, strain hhf1, stronger effect = lower value 1.02 | locus YBR021W, strain FUR4, stronger effect = lower value 1.03 | locus YBR023C, strain chs3, stronger effect = lower value 1.02 | locus YBR171W, strain sec66, stronger effect = lower value 1.01 | locus YBR229C, strain ROT2, stronger effect = lower value 0.993 | locus YBR231C, strain swc5, stronger effect = lower value 1.01 | locus YBR279W, strain paf1, stronger effect = lower value 1.01 | locus YCL011C, strain gbp2, stronger effect = lower value 1 | locus YCL016C, strain dcc1, stronger effect = lower value 1.01 | locus YCL029C, strain bik1, stronger effect = lower value 1.01 | locus YCL061C, strain MRC1 (second series), stronger effect = lower value 0.997 | locus YCL069W, strain vba3, stronger effect = lower value 1.01 | locus YCR088W, strain abp1, stronger effect = lower value 0.996 | locus YDL005C, strain med2, stronger effect = lower value 1.01 | locus YDL035C, strain GPR1, stronger effect = lower value 1 | locus YDL040C, strain nat1, stronger effect = lower value 1.01 | locus YDL074C, strain BRE1, stronger effect = lower value 1.01 | locus YDL101C, strain DUN1, stronger effect = lower value 1.03 | locus YDL134C, strain PPH21, stronger effect = lower value 1 | locus YDL185W, strain tfp1, stronger effect = lower value 1 | locus YDL192W, strain arf1, stronger effect = lower value 1.03 | locus YDR001C, strain nth1, stronger effect = lower value 1.01 | locus YDR069C, strain doa4, stronger effect = lower value 1.03 | locus YDR101C, strain arx1, stronger effect = lower value 1.01 | locus YDR137W, strain rgp1, stronger effect = lower value 0.994 | locus YDR150W, strain NUM1, stronger effect = lower value 0.986 and 1 | locus YDR159W, strain sac3, stronger effect = lower value 1.01 | locus YDR162C, strain NBP2, stronger effect = lower value 0.984 | locus YDR195W, strain ref2 1.03 | locus YDR297W, strain sur2, stronger effect = lower value 1.02 | locus YDR318W, strain mcm21, stronger effect = lower value 1.01 | locus YDR334W, strain swr1, stronger effect = lower value 1.01 | locus YDR335W, strain msn5, stronger effect = lower value 1.02 | locus YDR363W, strain ESC2, stronger effect = lower value 0.97 | locus YDR388W, stronger effect = lower value 1.01 | locus YDR392W, strain spt3, stronger effect = lower value 1 | locus YDR502C, strain sam2, stronger effect = lower value 1.05 | locus YEL003W, strain gim4, stronger effect = lower value 1.02 | locus YEL037C, strain rad23, stronger effect = lower value 1.01 | locus YEL061C, strain CIN8 (second series), stronger effect = lower value 1.02 | locus YEL061C, strain CIN8, stronger effect = lower value 0.997 | locus YER002W, strain NOP16, stronger effect = lower value 1.01 | locus YER015W, strain faa2, stronger effect = lower value 1.02 | locus YER016W, strain bim1, stronger effect = lower value 0.989 | locus YER110C, stronger effect = lower value 0.998 | locus YER111C, strain swi4, stronger effect = lower value 1.02 | locus YER155C, strain BEM2 (second series), stronger effect = lower value 1.03 | locus YER155C, strain BEM2, stronger effect = lower value 1.01 | locus YER167W, strain BCK2, stronger effect = lower value 1 | locus YFR010W, strain ubp6, stronger effect = lower value 1.04 | locus YGL078C, strain dbp3, stronger effect = lower value 1.02 | locus YGL167C, strain pmr1, stronger effect = lower value 0.991 | locus YGL173C, strain kem1, stronger effect = lower value 1.02 | locus YGL227W, strain vid30, stronger effect = lower value 1.02 | locus YGL240W, strain doc1, stronger effect = lower value 1.03 | locus YGL248W, strain PDE1, stronger effect = lower value 1.03 | locus YGL253W, strain hxk2, stronger effect = lower value 1.01 | locus YGR135W, strain pre9, stronger effect = lower value 1.05 | locus YGR229C, strain SMI1, stronger effect = lower value 0.994 | locus YGR252W, strain gcn5, stronger effect = lower value 1.07 | locus YHR013C, strain ard1, stronger effect = lower value 1.05 | locus YHR027C, strain rpn1, stronger effect = lower value 1.01 | locus YHR030C, strain SLT2, stronger effect = lower value 0.991 and 1.01 | locus YHR079C, strain IRE1 (second series), stronger effect = lower value 1.01 | locus YHR079C, strain IRE1, stronger effect = lower value 0.986 | locus YHR094C, strain hxt1, stronger effect = lower value 1.01 | locus YHR129C, strain ARP1, stronger effect = lower value 1.01 | locus YHR142W, strain chs7, stronger effect = lower value 1.04 | locus YHR200W, strain rpn10, stronger effect = lower value 1.01 | locus YIL066C, strain RNR3, stronger effect = lower value 0.998 | locus YIL073C, strain SPO22, stronger effect = lower value 1.02 | locus YIL125W, strain kgd1, stronger effect = lower value 0.997 | locus YIR030C, strain dcg1, stronger effect = lower value 0.997 | locus YJL092W, strain hpr5, stronger effect = lower value 1 | locus YJL095W, strain BCK1 (second series), stronger effect = lower value 1.02 | locus YJL095W, strain BCK1, stronger effect = lower value 1.05 and 0.979 | locus YJL115W, strain asf1, stronger effect = lower value 1.02 | locus YJL129C, strain trk1, stronger effect = lower value 1.02 | locus YJL134W, strain LCB3, stronger effect = lower value 0.996 | locus YJL154C, strain vps35, stronger effect = lower value 1.01 | locus YJL164C, strain tpk1, stronger effect = lower value 1.01 | locus YJL166W, strain qcr8, stronger effect = lower value 1.01 | locus YJL168C, strain set2, stronger effect = lower value 1.01 | locus YJL187C, strain SWE1 (second series), stronger effect = lower value 1.03 | locus YJR043C, strain POL32, stronger effect = lower value 1 | locus YJR066W, strain TOR1, stronger effect = lower value 0.983 | locus YKL009W, strain mrt4, stronger effect = lower value 1.01 | locus YKL068W, stronger effect = lower value 0.984 | locus YKL085W, strain MDH1 (second series), stronger effect = lower value 0.979 | locus YKL085W, strain MDH1, stronger effect = lower value 0.979 | locus YKL160W, strain elf1, stronger effect = lower value 1.02 | locus YKR001C, strain vps1, stronger effect = lower value 0.992 | locus YKR026C, strain gcn3, stronger effect = lower value 0.99 | locus YKR091W, strain srl3, stronger effect = lower value 1.01 | locus YLL001W, strain dnm1, stronger effect = lower value 1.01 | locus YLL026W, stronger effect = lower value 1.02 | locus YLL041C, strain sdh2, stronger effect = lower value 0.991 | locus YLR027C, strain aat2, stronger effect = lower value 1.01 | locus YLR039C, strain RIC1, stronger effect = lower value 0.967 | locus YLR058C, strain SHM2, stronger effect = lower value 1.02 | locus YLR102C, strain apc9, stronger effect = lower value 1 | locus YLR113W, strain HOG1, stronger effect = lower value 0.99 | locus YLR221C, strain rsa3, stronger effect = lower value 1 | locus YLR258W, strain gsy2, stronger effect = lower value 1.01 | locus YLR262C, strain YPT6 (second series), stronger effect = lower value 1 | locus YLR262C, strain YPT6, stronger effect = lower value 0.977 | locus YLR268W, strain sec22, stronger effect = lower value 1.01 | locus YLR320W, strain mms22, stronger effect = lower value 1.02 | locus YLR330W, strain CHS5, stronger effect = lower value 1 | locus YLR342W, strain FKS1 (second series), stronger effect = lower value 0.984 | locus YLR342W, strain FKS1, stronger effect = lower value 1.02 | locus YLR357W, strain rsc2, stronger effect = lower value 1.03 | locus YLR370C, strain arc18, stronger effect = lower value 1.02 | locus YLR371W, strain rom2, stronger effect = lower value 0.997 | locus YLR384C, strain iki3, stronger effect = lower value 1.03 | locus YLR418C, strain cdc73, stronger effect = lower value 1.08 | locus YML016C, strain PPZ1, stronger effect = lower value 0.997 | locus YML032C, strain rad52, stronger effect = lower value 0.996 | locus YML120C, strain ndi1, stronger effect = lower value 1.02 | locus YML124C, strain tub3, stronger effect = lower value 0.997 | locus YMR058W, strain fet3, stronger effect = lower value 1 | locus YMR078C, strain ctf18, stronger effect = lower value 1 | locus YMR125W, strain sto1, stronger effect = lower value 1 | locus YMR129W, stronger effect = lower value 1.01 | locus YMR205C, strain PFK2, stronger effect = lower value 1.02 | locus YMR223W, strain ubp8, stronger effect = lower value 1.03 | locus YMR231W, strain pep5, stronger effect = lower value 1.01 | locus YMR263W, strain SAP30, stronger effect = lower value 0.991 | locus YMR307W, strain GAS1, stronger effect = lower value 1.09 | locus YNL067W, strain RPL9B, stronger effect = lower value 1.03 | locus YNL071W, strain lat1, stronger effect = lower value 1.03 | locus YNL128W, strain TEP1, stronger effect = lower value 1.01 | locus YNL153C, strain GIM3, stronger effect = lower value 1.02 and 1.01 | locus YNL175C, strain NOP13, stronger effect = lower value 1.02 | locus YNL183C, strain NPR1, stronger effect = lower value 0.935 | locus YNL197C, strain WHI3, stronger effect = lower value 1.02 | locus YNL209W, strain ssb2, stronger effect = lower value 1 | locus YNL224C, strain SQS1, stronger effect = lower value 0.983 | locus YNL233W, strain BNI4, stronger effect = lower value 1.02 | locus YNL248C, strain rpa49, stronger effect = lower value 1.09 | locus YNL250W, strain rad50, stronger effect = lower value 1 | locus YNL271C, strain bni1, stronger effect = lower value 1.01 | locus YNL298W, strain CLA4, stronger effect = lower value 0.99 | locus YNL307C, strain MCK1, stronger effect = lower value 1.01 | locus YNL322C, strain KRE1 (second series), stronger effect = lower value 1 | locus YNL322C, strain KRE1, stronger effect = lower value 0.988 | locus YNR049C, strain mso1, stronger effect = lower value 1.02 | locus YNR052C, strain pop2, stronger effect = lower value 1.01 | locus YOL012C, strain htz1 0.677 | locus YOL147C, strain pex11, stronger effect = lower value 0.996 | locus YOR001W, strain rrp6, stronger effect = lower value 1.02 | locus YOR061W, strain CKA2, stronger effect = lower value 1.01 | locus YOR069W, strain VPS5, stronger effect = lower value 0.992 | locus YOR070C, strain gyp1, stronger effect = lower value 1.01 | locus YOR080W, strain dia2, stronger effect = lower value 1.03 | locus YOR083W, strain WHI5 (second series), stronger effect = lower value 0.985 | locus YOR083W, strain WHI5, stronger effect = lower value 1.01 | locus YOR106W, strain vam3, stronger effect = lower value 1.01 | locus YOR136W, strain idh2, stronger effect = lower value 1 | locus YOR144C, strain elg1, stronger effect = lower value 1.01 | locus YOR184W, strain ser1, stronger effect = lower value 1.01 | locus YOR231W, strain MKK1, stronger effect = lower value 0.971 | locus YOR265W, strain rbl2, stronger effect = lower value 1.01 | locus YOR270C, strain vph1, stronger effect = lower value 1.01 | locus YOR290C, strain snf2, stronger effect = lower value 1.02 | locus YOR316C, strain cot1, stronger effect = lower value 1 | locus YPL051W, strain arl3, stronger effect = lower value 1.02 | locus YPL078C, strain atp4, stronger effect = lower value 1.02 | locus YPL106C, strain sse1, stronger effect = lower value 1.03 | locus YPL240C, strain hsp82, stronger effect = lower value 1.01 | locus YPL241C, strain CIN2, stronger effect = lower value 0.997 | locus YPL256C, strain CLN2, stronger effect = lower value 0.975 | locus YPR119W, strain clb2, stronger effect = lower value 0.999 | locus YPR141C, strain kar3, stronger effect = lower value 1 | locus YPR163C, strain tif3, stronger effect = lower value 1 | locus YPR167C, strain met16, stronger effect = lower value 1 | strain wtn01, stronger effect = lower value 1.01
